PubChem BioAssay AID2313 (Broad Institute, 2010)
Screen size: about 22,000 compounds; about 460 (2.1%) were called active. Not shown: some 2% with an inconclusive outcome. This is one part of a sample in which actives are shown more often than they occur. A number with no mark means an inactive call.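 How the source made its calls: active means mean inhibition across valid replicates above about 65% (limit read from the data); inconclusive means mean under the limit, yet half or more replicates past it; inactive means the rest.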

Assay: Shh-driven Gli reporter inhibition – luminescence, Shh-LIGHT2 cells, Gli-luciferase, primary screen (AID 2313);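 further: pathway switched on by Shh-conditioned medium diluted 1 in 25 in low serum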
Details: 30 h, hits give high values

| SMILES | inhibition |
| --- | --- |
| CNC[C@H]1Oc2ccc(NS(=O)(=O)c3ccc(F)cc3)cc2CC(=O)N([C@H](C)CO)C[C@H]1C | -2.19% |
| COc1ccc(CN2C(=O)CC(Cc3ccc(C)cc3)C2=O)cc1OC (stereo unspecified) | 4.43% |
| CC(C)NC(=O)Nc1ccc2c(c1)C(=O)N([C@H](C)CO)C[C@H](C)[C@@H](CN(C)CC1CCCCC1)OCCCC[C@@H](C)O2 | -21.5% |
| O=C(NCCN1CCCCC1)Nc1cccc(Cl)c1 | 20.6% |
| C[C@H]1CN([C@@H](C)CO)C(=O)Cc2cc(NC(=O)C3CC3)ccc2O[C@H]1CN(C)C(=O)Nc1ccc(C(F)(F)F)cc1 | -16.6% |
| C[C@@H]1CN([C@@H](C)CO)C(=O)c2cc(NC(=O)c3ccncc3)ccc2O[C@H]1CN(C)Cc1ccc(C(=O)O)cc1 | 13.9% |
| C[C@@H]1CCCCO[C@H](CN(C)C(=O)NC2CCCCC2)[C@@H](C)CN([C@H](C)CO)C(=O)c2cc(NC(=O)CCC(F)(F)F)ccc2O1 | 20.6% |
| C[C@@H]1CN([C@H](C)CO)C(=O)Cc2cc(NC(=O)CCCN(C)C)ccc2O[C@H]1CN(C)CC1CCCCC1 | 18.8% |
| C[C@H](CO)N1C[C@H](C)[C@H](CN(C)Cc2ccc3c(c2)OCO3)Oc2c(cccc2N(C)C)C1=O | -27.6% |
| Cc1cc(=O)[nH]c(SCc2cn3c(C)cc(C)nc3n2)n1 | -20.5% |
| COc1ccc(S(=O)(=O)N(C)C[C@@H]2Oc3ccc(NC(=O)CCN4CCOCC4)cc3CC(=O)N([C@@H](C)CO)C[C@@H]2C)cc1 | 12.6% |
| CCCC(=O)Nc1ncnc2c1ncn2C1O[C@@H]2COP(=O)(O)O[C@H]2[C@H]1OC(=O)CCC (stereo partly specified) | -62.8% |
| COc1ccc(CN(C)C[C@H]2Oc3ccc(NS(=O)(=O)c4ccc(C)cc4)cc3C(=O)N([C@@H](C)CO)C[C@H]2C)cc1 | 29.4% |
| Cc1ccc(NC(=O)C2C3C=CC(C3)C2C(=O)O)cc1 (stereo unspecified) | -27.3% |
| CC1(C)CC[C@]2(C(=O)O[C@@H]3O[C@H](CO)[C@@H](O)[C@H](O)[C@H]3O)CC[C@]3(C)C(=CCC4[C@@]5(C)CC[C@H](O[C@@H]6O[C@H](C(=O)O)[C@@H](O[C@@H]7OC[C@H](O)[C@H](O)[C@H]7O)[C@H](O)[C@H]6O)C(C)(C)C5CC[C@]43C)C2C1 (stereo partly specified) | 35.4% |
| O=C(Oc1ccc(Cl)cc1)c1csc(C2COc3ccccc3O2)n1 (stereo unspecified) | -8.84% |

| SMILES | inhibition |
| --- | --- |
| O=C1c2ccccc2C(=O)N1CC1OCc2ccccc2CO1 | -41.8% |
| Cc1ccc(-c2c[n+](=O)c3c(n2[O-])CCC3)cc1 | -26.9% |
| C[C@H]1CN([C@@H](C)CO)C(=O)c2cccc(NC(=O)Nc3ccccc3)c2O[C@H]1CN(C)S(=O)(=O)c1ccc(Cl)cc1 | 108% (active) |
| COc1ccc(S(=O)(=O)Nc2cccc3c2O[C@@H](CN(C)S(=O)(=O)c2c(C)noc2C)[C@@H](C)CN([C@H](C)CO)C3=O)cc1 | 24.8% |
| COc1ccc(S(=O)(=O)Nc2ccc3c(c2)CC(=O)N([C@H](C)CO)C[C@H](C)[C@H](CN(C)CC2CC2)O3)cc1 | -6.58% |
| Cc1ccc2nc(Nc3ccccc3)cc(C)c2c1 | 72.3% (active) |
| CCN1C(=O)c2cccc3c(NC(=S)NC(=O)c4ccccc4)ccc1c23 | 86.3% (active) |
| COc1ccc(NC(=O)Nc2ccc3c(c2)CC(=O)N([C@@H](C)CO)C[C@@H](C)[C@@H](CN(C)Cc2ccc(C(F)(F)F)cc2)O3)cc1 | 13.9% |
| Cc1ccc(S(=O)(=O)N(C)C[C@H]2Oc3c(NS(=O)(=O)c4ccc(Cl)cc4)cccc3C(=O)N([C@H](C)CO)C[C@@H]2C)cc1 | -17.4% |
| CCOC(=O)c1nnn2c3ccccc3c(=O)n(C)c12 | -16.2% |
| Cc1ccc(-n2nnnc2-c2cnn(-c3ccccc3)c2C)cc1 | 88.7% (active) |
| Cc1noc(C)c1S(=O)(=O)N(C)C[C@@H]1Oc2c(NS(=O)(=O)c3cn(C)cn3)cccc2C(=O)N([C@H](C)CO)C[C@@H]1C | -16% |
| CC(C)NC(=O)N(C)C[C@H]1Oc2c(NS(=O)(=O)c3cccs3)cccc2C(=O)N([C@H](C)CO)C[C@H]1C | -35.4% |
| CC(C)(C)c1ccc(-c2[nH]nc(NC(=O)c3ccccc3Cl)c2Br)cc1 | 25.9% |
| Oc1ccc(-n2cccc2)cc1 | 30.8% |
